Measurements as given in PubChem BioAssay AID1159580 (chemical genetic matrix, 2015).
The campaign covered roughly 5,500 compounds. About 2,000 (36%) were called active. Another 18% or so got no clear call; they are omitted. Cut-off read from the data, not from the text of the source: active = normalized growth mostly below about 0.91 (no sharp cut-off); inconclusive = no clear call, values can overlap the other calls; inactive = mostly above about 0.92. This is one part of the list.

Assay: chemical genetic growth profiling, strain panel (AID 1159580);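 note: tested at 20 µM; growth read once vehicle control cultures reached saturation at 30 °C; 1 = growth at the plate median or of vehicle wells; lower values mean less growth of the strain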
Details: growth OD

Measured: normalized growth

COc1cc2c3cc1Oc1cc(ccc1O)C[C@@H]1c4c(cc(OC)c(O)c4Oc4ccc(cc4)C[C@@H]3N(C)CC2)CC[N+]1(C)C
inactive: S. cerevisiae deletion strains, locus YKL009W, strain mrt4, stronger effect = lower value 1.04 | S. cerevisiae deletion strains, locus YKL068W, stronger effect = lower value 0.997 | S. cerevisiae deletion strains, locus YKL085W, strain MDH1 (second series), stronger effect = lower value 0.988 | S. cerevisiae deletion strains, locus YKL085W, strain MDH1, stronger effect = lower value 0.988 | S. cerevisiae deletion strains, locus YKL160W, strain elf1, stronger effect = lower value 1.04 | S. cerevisiae deletion strains, locus YKL190W, strain CNB1, stronger effect = lower value 1.01 | S. cerevisiae deletion strains, locus YKR001C, strain vps1, stronger effect = lower value 1.01 | S. cerevisiae deletion strains, locus YKR026C, strain gcn3, stronger effect = lower value 1 | S. cerevisiae deletion strains, locus YKR091W, strain srl3, stronger effect = lower value 0.999 | S. cerevisiae deletion strains, locus YLL001W, strain dnm1, stronger effect = lower value 1.04 | S. cerevisiae deletion strains, locus YLL026W, stronger effect = lower value 1.01 | S. cerevisiae deletion strains, locus YLL041C, strain sdh2, stronger effect = lower value 1 | S. cerevisiae deletion strains, locus YLR027C, strain aat2, stronger effect = lower value 1.02 | S. cerevisiae deletion strains, locus YLR039C, strain RIC1, stronger effect = lower value 1.09 | S. cerevisiae deletion strains, locus YLR058C, strain SHM2, stronger effect = lower value 1.01 | S. cerevisiae deletion strains, locus YLR102C, strain apc9, stronger effect = lower value 1 | S. cerevisiae deletion strains, locus YLR113W, strain HOG1, stronger effect = lower value 0.996 | S. cerevisiae deletion strains, locus YLR221C, strain rsa3, stronger effect = lower value 0.966 | S. cerevisiae deletion strains, locus YLR258W, strain gsy2, stronger effect = lower value 0.988 | S. cerevisiae deletion strains, locus YLR262C, strain YPT6 (second series), stronger effect = lower value 1.04 | S. cerevisiae deletion strains, locus YLR262C, strain YPT6, stronger effect = lower value 1.06 | S. cerevisiae deletion strains, locus YLR268W, strain sec22, stronger effect = lower value 1.04 | S. cerevisiae deletion strains, locus YLR320W, strain mms22, stronger effect = lower value 0.967 | S. cerevisiae deletion strains, locus YLR330W, strain CHS5, stronger effect = lower value 1.01 | S. cerevisiae deletion strains, locus YLR342W, strain FKS1 (second series), stronger effect = lower value 0.999 | S. cerevisiae deletion strains, locus YLR342W, strain FKS1, stronger effect = lower value 1.02 | S. cerevisiae deletion strains, locus YLR357W, strain rsc2, stronger effect = lower value 0.958 | S. cerevisiae deletion strains, locus YLR370C, strain arc18, stronger effect = lower value 1.01 | S. cerevisiae deletion strains, locus YLR371W, strain rom2, stronger effect = lower value 1.01 | S. cerevisiae deletion strains, locus YLR384C, strain iki3, stronger effect = lower value 1 | S. cerevisiae deletion strains, locus YLR418C, strain cdc73, stronger effect = lower value 0.986 | S. cerevisiae deletion strains, locus YML016C, strain PPZ1, stronger effect = lower value 1.01 | S. cerevisiae deletion strains, locus YML032C, strain rad52, stronger effect = lower value 0.981 | S. cerevisiae deletion strains, locus YML120C, strain ndi1, stronger effect = lower value 1.03 | S. cerevisiae deletion strains, locus YML124C, strain tub3, stronger effect = lower value 0.999 | S. cerevisiae deletion strains, locus YMR058W, strain fet3, stronger effect = lower value 1 | S. cerevisiae deletion strains, locus YMR078C, strain ctf18, stronger effect = lower value 1.01 | S. cerevisiae deletion strains, locus YMR125W, strain sto1, stronger effect = lower value 0.993 | S. cerevisiae deletion strains, locus YMR129W, stronger effect = lower value 0.98 | S. cerevisiae deletion strains, locus YMR205C, strain PFK2, stronger effect = lower value 1.03 | S. cerevisiae deletion strains, locus YMR223W, strain ubp8, stronger effect = lower value 0.994 | S. cerevisiae deletion strains, locus YMR231W, strain pep5, stronger effect = lower value 0.993 | S. cerevisiae deletion strains, locus YMR307W, strain GAS1, stronger effect = lower value 1.06 | S. cerevisiae deletion strains, locus YNL067W, strain RPL9B, stronger effect = lower value 1.04 | S. cerevisiae deletion strains, locus YNL071W, strain lat1, stronger effect = lower value 0.969 | S. cerevisiae deletion strains, locus YNL128W, strain TEP1, stronger effect = lower value 1.02 | S. cerevisiae deletion strains, locus YNL183C, strain NPR1, stronger effect = lower value 0.948 | S. cerevisiae deletion strains, locus YNL209W, strain ssb2, stronger effect = lower value 0.982 | S. cerevisiae deletion strains, locus YNL233W, strain BNI4, stronger effect = lower value 1.03 | S. cerevisiae deletion strains, locus YNL248C, strain rpa49, stronger effect = lower value 0.926 | S. cerevisiae deletion strains, locus YNL250W, strain rad50, stronger effect = lower value 1.01 | S. cerevisiae deletion strains, locus YNL271C, strain bni1, stronger effect = lower value 1.01 | S. cerevisiae deletion strains, locus YNL298W, strain CLA4, stronger effect = lower value 1 | S. cerevisiae deletion strains, locus YNL307C, strain MCK1, stronger effect = lower value 1.01 | S. cerevisiae deletion strains, locus YNL322C, strain KRE1 (second series), stronger effect = lower value 0.984 | S. cerevisiae deletion strains, locus YNL322C, strain KRE1, stronger effect = lower value 0.999 | S. cerevisiae deletion strains, locus YNR049C, strain mso1, stronger effect = lower value 0.99 | S. cerevisiae deletion strains, locus YNR052C, strain pop2, stronger effect = lower value 1.01 | S. cerevisiae deletion strains, locus YOL006C, strain TOP1, stronger effect = lower value 1.1 | S. cerevisiae deletion strains, locus YOL012C, strain htz1 0.91 | S. cerevisiae deletion strains, locus YOL147C, strain pex11, stronger effect = lower value 0.995 | S. cerevisiae deletion strains, locus YOR001W, strain rrp6, stronger effect = lower value 1.02 | S. cerevisiae deletion strains, locus YOR061W, strain CKA2, stronger effect = lower value 1.01 | S. cerevisiae deletion strains, locus YOR069W, strain VPS5, stronger effect = lower value 1.01 | S. cerevisiae deletion strains, locus YOR070C, strain gyp1, stronger effect = lower value 0.993 | S. cerevisiae deletion strains, locus YOR080W, strain dia2, stronger effect = lower value 1.01 | S. cerevisiae deletion strains, locus YOR083W, strain WHI5, stronger effect = lower value 1.01 | S. cerevisiae deletion strains, locus YOR106W, strain vam3, stronger effect = lower value 1.03 | S. cerevisiae deletion strains, locus YOR136W, strain idh2, stronger effect = lower value 1 | S. cerevisiae deletion strains, locus YOR144C, strain elg1, stronger effect = lower value 0.993 | S. cerevisiae deletion strains, locus YOR184W, strain ser1, stronger effect = lower value 1.01 | S. cerevisiae deletion strains, locus YOR231W, strain MKK1, stronger effect = lower value 0.996 | S. cerevisiae deletion strains, locus YOR265W, strain rbl2, stronger effect = lower value 0.999 | S. cerevisiae deletion strains, locus YOR270C, strain vph1, stronger effect = lower value 0.985 | S. cerevisiae deletion strains, locus YOR290C, strain snf2, stronger effect = lower value 0.946 | S. cerevisiae deletion strains, locus YOR316C, strain cot1, stronger effect = lower value 1 | S. cerevisiae deletion strains, locus YPL051W, strain arl3, stronger effect = lower value 1.01 | S. cerevisiae deletion strains, locus YPL055C, strain LGE1, stronger effect = lower value 1.04 | S. cerevisiae deletion strains, locus YPL078C, strain atp4, stronger effect = lower value 1.04 | S. cerevisiae deletion strains, locus YPL106C, strain sse1, stronger effect = lower value 0.937 | S. cerevisiae deletion strains, locus YPL240C, strain hsp82, stronger effect = lower value 1 | S. cerevisiae deletion strains, locus YPL256C, strain CLN2, stronger effect = lower value 0.99 | S. cerevisiae deletion strains, locus YPR119W, strain clb2, stronger effect = lower value 1 | S. cerevisiae deletion strains, locus YPR141C, strain kar3, stronger effect = lower value 1.01 | S. cerevisiae deletion strains, locus YPR163C, strain tif3, stronger effect = lower value 0.992 | S. cerevisiae deletion strains, locus YPR167C, strain met16, stronger effect = lower value 0.999 | S. cerevisiae deletion strains, strain wtn01, stronger effect = lower value 1.01 | S. cerevisiae strains, strain wild type, stronger effect = lower value 1.01
